This is part of a sample that, as a whole, favours compounds with a hit. Of some 83,000 tested, about 20% had one in any assay.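 Single-concentration screen, 48 h exposure, 96-well plates. Endpoint: percent growth. Below 10 = active.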 Unmarked numbers belong to inactive results. Calls of active or inactive are those of the source.
Key:
Assay in all cases: NCI-60 one-dose screen, 48 h (100 = growth as untreated, 0 = no growth, -100 = all killed)
Conditions in all cases: 10 µM unless noted
NCI-H23 lung = tested on: NCI-H23 lung
NCI-H322M lung = tested on: NCI-H322M lung
HOP-62 NSCLC = tested on: HOP-62 NSCLC
NCI-H460 lung = tested on: NCI-H460 lung
HOP-92 NSCLC = tested on: HOP-92 NSCLC
NCI-H522 lung = tested on: NCI-H522 lung
A549/ATCC NSCLC = tested on: A549/ATCC NSCLC
786-0 renal = tested on: 786-0 renal
COLO 205 colon = tested on: COLO 205 colon
DU-145 prostate = tested on: DU-145 prostate
K-562 leukemia = tested on: K-562 leukemia
MALME-3M melanoma = tested on: MALME-3M melanoma
MDA-MB-231 breast = tested on: MDA-MB-231 breast
RXF 393 renal = tested on: RXF 393 renal
SF-268 CNS = tested on: SF-268 CNS
SF-295 CNS = tested on: SF-295 CNS
SF-539 CNS = tested on: SF-539 CNS
UACC-257 melanoma = tested on: UACC-257 melanoma
M14 melanoma = tested on: M14 melanoma
HCT-15 colon = tested on: HCT-15 colon

## O=C(/C=C/c1cccc(Cl)c1)OCc1ccc2cc1OCC#C/C=C\C#CCO2
NCI-H23 lung
  growth: 102%
NCI-H322M lung
  growth: 91.1%
HOP-62 NSCLC
  growth: 100%
NCI-H460 lung
  growth: 104%
HOP-92 NSCLC
  growth: 150%
NCI-H522 lung
  growth: 83.2%
A549/ATCC NSCLC
  growth: 90.5%
786-0 renal
  growth: 100%
COLO 205 colon
  growth: 106%
DU-145 prostate
  growth: 119%
K-562 leukemia
  growth: 81.9%
MALME-3M melanoma
  growth: 99.7%
MDA-MB-231 breast
  growth: 90.7%
RXF 393 renal
  growth: 101%
SF-268 CNS
  growth: 106%
SF-295 CNS
  growth: 109%
SF-539 CNS
  growth: 100%
UACC-257 melanoma
  growth: 88.8%
M14 melanoma
  growth: 103%
HCT-15 colon
  growth: 102%

## O=C(c1nc2ccccc2[nH]1)C1C(c2ccc([N+](=O)[O-])cc2)C2CC3CCCCC3N2[C@@]12C(=O)Nc1cc(Cl)ccc12 (stereo not given in full)
NCI-H23 lung
  growth: 26.2%
NCI-H322M lung
  growth: 47.6%
HOP-62 NSCLC
  growth: 41.3%
NCI-H460 lung
  growth: 11.2%
HOP-92 NSCLC
  growth: 20.1%
NCI-H522 lung
  growth: 34.7%
A549/ATCC NSCLC
  growth: 18.5%
786-0 renal
  growth: 38.5%
COLO 205 colon
  growth: 22.2%
DU-145 prostate
  growth: 51.3%
K-562 leukemia
  growth: 12.2%
MALME-3M melanoma
  growth: 15%
MDA-MB-231 breast
  growth: 26.6%
RXF 393 renal
  growth: 14.7%
SF-268 CNS
  growth: 41.3%
SF-295 CNS
  growth: 16.5%
SF-539 CNS
  growth: 40.4%
UACC-257 melanoma
  growth: 25.7%
M14 melanoma
  growth: 21.2%
HCT-15 colon
  growth: 11%

## O=c1oc2ccc(F)cc2c(=O)n1-c1ccc(I)cc1F
NCI-H23 lung
  growth: 2.97% (active)
NCI-H322M lung
  growth: 8.02% (active)
HOP-62 NSCLC
  growth: -3.36% (active)
NCI-H460 lung
  growth: 3.08% (active)
HOP-92 NSCLC
  growth: -17.6% (active)
NCI-H522 lung
  growth: -15.8% (active)
A549/ATCC NSCLC
  growth: 5.88% (active)
786-0 renal
  growth: 0.0953% (active)
COLO 205 colon
  growth: 53.9%
DU-145 prostate
  growth: 14.8%
K-562 leukemia
  growth: 7.88% (active)
MALME-3M melanoma
  growth: -22.1% (active)
MDA-MB-231 breast
  growth: -25.4% (active)
RXF 393 renal
  growth: -1.5% (active)
SF-268 CNS
  growth: 12.2%
SF-295 CNS
  growth: -40% (active)
SF-539 CNS
  growth: 3.66% (active)
UACC-257 melanoma
  growth: -14.8% (active)
M14 melanoma
  growth: 3.58% (active)
HCT-15 colon
  growth: 5.2% (active)

## O=c1oc2ccc(Cl)cc2c(=O)n1-c1cc(C(F)(F)F)cc(C(F)(F)F)c1
NCI-H23 lung
  growth: -5.36% (active)
NCI-H322M lung
  growth: 3.4% (active)
HOP-62 NSCLC
  growth: -9.09% (active)
NCI-H460 lung
  growth: 1.5% (active)
HOP-92 NSCLC
  growth: -7% (active)
NCI-H522 lung
  growth: -14.3% (active)
A549/ATCC NSCLC
  growth: 6.11% (active)
786-0 renal
  growth: -11.8% (active)
COLO 205 colon
  growth: -74.8% (active)
DU-145 prostate
  growth: 14.4%
K-562 leukemia
  growth: 8.63% (active)
MALME-3M melanoma
  growth: -33.8% (active)
MDA-MB-231 breast
  growth: -21.9% (active)
RXF 393 renal
  growth: -5.99% (active)
SF-268 CNS
  growth: 3.66% (active)
SF-295 CNS
  growth: -65.1% (active)
SF-539 CNS
  growth: -5.73% (active)
UACC-257 melanoma
  growth: -14.7% (active)
M14 melanoma
  growth: -22.5% (active)
HCT-15 colon
  growth: -5.03% (active)

## COc1c(B(O)O)cccc1-c1nc2ccc3n[nH]c(F)c3c2c2c1CCCC2
NCI-H23 lung
  growth: 92.9%
NCI-H322M lung
  growth: 92.6%
HOP-62 NSCLC
  growth: 66.3%
NCI-H460 lung
  growth: 47.2%
HOP-92 NSCLC
  growth: 78.6%
NCI-H522 lung
  growth: 59.4%
A549/ATCC NSCLC
  growth: 66%
786-0 renal
  growth: 69.5%
COLO 205 colon
  growth: 93.2%
DU-145 prostate
  growth: 77.7%
K-562 leukemia
  growth: 92.9%
MALME-3M melanoma
  growth: 119%
MDA-MB-231 breast
  growth: 28.9%
RXF 393 renal
  growth: 24.1%
SF-268 CNS
  growth: 50.5%
SF-295 CNS
  growth: 80%
SF-539 CNS
  growth: 25.1%
UACC-257 melanoma
  growth: 121%
M14 melanoma
  growth: 104%
HCT-15 colon
  growth: 85.3%

## CN(C)/C=C1\SC(=Nc2ccc(Cl)cc2)NC1=O
NCI-H23 lung
  growth: 103%
NCI-H322M lung
  growth: 108%
HOP-62 NSCLC
  growth: 114%
NCI-H460 lung
  growth: 102%
HOP-92 NSCLC
  growth: 102%
NCI-H522 lung
  growth: 95.8%
A549/ATCC NSCLC
  growth: 100%
786-0 renal
  growth: 99.8%
COLO 205 colon
  growth: 119%
DU-145 prostate
  growth: 108%
K-562 leukemia
  growth: 101%
MALME-3M melanoma
  growth: 103%
MDA-MB-231 breast
  growth: 92.7%
RXF 393 renal
  growth: 100%
SF-268 CNS
  growth: 101%
SF-295 CNS
  growth: 101%
SF-539 CNS
  growth: 96%
UACC-257 melanoma
  growth: 101%
M14 melanoma
  growth: 109%
HCT-15 colon
  growth: 103%

## CC1(C)CC2(C)OC2C2(C1)N=NC(=Nc1ccccc1)O2 (stereo not given)
NCI-H23 lung
  growth: 88.9%
NCI-H322M lung
  growth: 103%
HOP-62 NSCLC
  growth: 60.9%
NCI-H460 lung
  growth: 79.5%
HOP-92 NSCLC
  growth: 87.6%
NCI-H522 lung
  growth: 15.1%
A549/ATCC NSCLC
  growth: 54.1%
786-0 renal
  growth: 36.3%
COLO 205 colon
  growth: 73%
DU-145 prostate
  growth: 67.2%
K-562 leukemia
  growth: 19.5%
MALME-3M melanoma
  growth: 57.1%
MDA-MB-231 breast
  growth: 91.8%
RXF 393 renal
  growth: -1.33% (active)
SF-268 CNS
  growth: 83.3%
SF-295 CNS
  growth: 65.6%
SF-539 CNS
  growth: 83.7%
UACC-257 melanoma
  growth: 64.2%
M14 melanoma
  growth: 65.4%
HCT-15 colon
  growth: 9.91% (active)

## COc1ccc(OC)c(NC(=O)/C(C#N)=C/c2ccco2)c1
NCI-H23 lung
  growth: 96.6%
NCI-H322M lung
  growth: 99.8%
HOP-62 NSCLC
  growth: 90.8%
NCI-H460 lung
  growth: 107%
HOP-92 NSCLC
  growth: 51.1%
NCI-H522 lung
  growth: 45.5%
A549/ATCC NSCLC
  growth: 93.8%
786-0 renal
  growth: 100%
COLO 205 colon
  growth: 92.8%
DU-145 prostate
  growth: 116%
K-562 leukemia
  growth: 88.5%
MALME-3M melanoma
  growth: 80.3%
MDA-MB-231 breast
  growth: 85.1%
RXF 393 renal
  growth: 113%
SF-268 CNS
  growth: 105%
SF-295 CNS
  growth: 98%
SF-539 CNS
  growth: 94.7%
UACC-257 melanoma
  growth: 90.7%
M14 melanoma
  growth: 99.2%
HCT-15 colon
  growth: 91.2%

Reference: PubChem BioAssay (NCI)
